# Rows were chosen to be rich in hits. Some 2.1% of all compounds tested hit in one or more screens of this group.
# CHT block – inhibits the human high affinity choline transporter | Q9GZV3 | actives 0.86% (n = 310,000) | B-score at 10 µM | CHT-expressing cells, membrane potential dye, choline response; stronger effect = lower value;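 active = B-score over 3 SD under the library average, and starting fluorescence ratio not unusually high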;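 also: choline stimulus applied at its EC90 after an EC20 pre-addition; B-score computed on integrated fluorescence ratio after choline addition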
# Target sequence (Q9GZV3 whole entry, looked up): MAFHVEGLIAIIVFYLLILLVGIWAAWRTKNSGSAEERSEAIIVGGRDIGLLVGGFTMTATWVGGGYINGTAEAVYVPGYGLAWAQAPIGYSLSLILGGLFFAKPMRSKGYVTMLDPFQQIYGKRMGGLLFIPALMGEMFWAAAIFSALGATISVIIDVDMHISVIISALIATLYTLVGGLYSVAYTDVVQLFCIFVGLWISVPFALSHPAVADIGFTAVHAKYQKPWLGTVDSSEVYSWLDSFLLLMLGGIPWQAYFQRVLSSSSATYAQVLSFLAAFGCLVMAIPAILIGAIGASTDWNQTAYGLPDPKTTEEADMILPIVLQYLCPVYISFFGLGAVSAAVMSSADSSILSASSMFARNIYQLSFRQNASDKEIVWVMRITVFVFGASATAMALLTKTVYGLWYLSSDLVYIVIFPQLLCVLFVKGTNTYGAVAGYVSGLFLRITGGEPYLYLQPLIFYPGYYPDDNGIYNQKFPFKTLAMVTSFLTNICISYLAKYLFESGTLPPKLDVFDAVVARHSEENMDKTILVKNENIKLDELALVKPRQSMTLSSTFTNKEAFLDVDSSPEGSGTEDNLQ
# CHT PAM – allosterically activates the human high affinity choline transporter. Q9GZV3. CHT-expressing cells, membrane potential dye, choline EC20; stronger effect = higher value; LV-AA mutant CHT in HEK293 cells. actives 0.49% (n = 310,000). AID 488977. B-score at 10 µM;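 active = initial fluorescence not abnormally high and integrated response B-score, plate-corrected, over 3 SD above library mean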
# EP2 mod – EP2 receptor (human) modulation; EP2-expressing cells, cAMP HTRF FRET, PGE2 co-stimulation; induction, % at 25 µM; P43116; AID 940; actives 0.83% (n = 260,000);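 active = compounds whose cAMP rise, as percent of the full-agonist control response, exceeds 60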;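 also: rat C6 glioma line stably carrying human EP2 under a CMV promoter; the protocol text gives 20 µM as final concentration; 100% = response of wells given 1 µM PGE2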
# PGE2 EP2 inh – inhibitors of human EP2 prostaglandin E2 receptor | AID 1422 | P43116 | actives 0.52% (n = 260,000) | inhibition, % at 25 µM | C6 glioma cells expressing human EP2, cAMP TR-FRET; cells stimulated with saturating PGE2;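 active = percent inhibition above 40 after rounding to a whole number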;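 also: rat C6 glioma host cells with rolipram phosphodiesterase inhibitor present; the protocol text gives 20 µM as final concentration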
# CHT block conf – confirmation of human choline transporter CHT inhibitors; AID 493221; CHT activity remaining % of control (stronger effect = lower value), % at 10 µM; actives 70% (n = 2,400); CHT-expressing cells, choline membrane potential dye; LV-to-AA substituted CHT, HEK293 cells; shares compounds with CHT block;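 active = choline transporter activity left, mean of duplicates at 10 µM, below buffer-only control mean minus 3 SD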;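 also: depolarization triggered by choline at its EC90 following an EC20 pre-addition; 0% = hemicholinium-3 full block and 100% = buffer-only control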
# HEK293 MPD ctr – counter-screen for CHT inhibitors: effect in parental HEK293 cells; actives 4% (n = 2,400); membrane potential dye, choline response; active = decrease or increase beyond buffer ±3SD; membrane potential ratio readout (active if shifted either direction beyond buffer ±3SD; no single direction) at 10 µM; AID 493222; shares compounds with CHT block;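 also: parental cells lack the transporter so any hit is non-specific; ratio is peak minus trough fluorescence over baseline after EC90 choline challenge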
# * = called active by the depositor; i = inactive; x = no result shown.
SMILES,CHT block,CHT PAM,EP2 mod,PGE2 EP2 inh,CHT block conf,HEK293 MPD ctr
COc1ccc(-c2nnc(SCC(=O)NC3CC3)n2C)cc1OC,x,x,-10,9,x,x
Fc1ccc(Nc2nnc(C(F)(F)F)s2)cc1Cl,-5.2*,i,-9,7,51%*,i
CCOc1ccccc1NC(=O)CSc1nnc2c3ccccc3n(C)c2n1,x,x,21,36,x,x
Cc1nn(C(C)CC(=O)N2CCc3onc(-c4ccccc4F)c3C2)c(C)c1C (stereo unspecified),x,x,-34,3,x,x
Oc1c(Br)cc(Br)cc1C=Nc1cccnc1,-7.8*,i,x,x,62%*,i
CN1CCN(CC(=O)Nc2sc3c(c2C#N)CCC3)CC1,x,x,-30,9,x,x
CC(C)n1cnc2c(N(C)c3cccc(Cl)c3)nc(N(CCO)CCO)nc21,-6.6*,i,4,9,52%*,i
O=C(CCCSc1nnc(-c2cccs2)n1CC1CCCO1)c1ccccc1 (stereo unspecified),-5.5*,i,-20,4,i,-8.6*
CCCCc1cc(=O)oc2cc(O)cc(O)c12,-7.9*,i,7,8,40%*,i
COc1ccccc1N1CCN(Cc2ccc(C(=O)O)cc2)CC1,i,i,x,x,x,x
Cc1ccc(NC(=O)CN2CCC(n3cnc4cc(C(F)(F)F)ccc43)CC2)cc1C,x,x,-41,8,x,x
O=C1C2=C(c3ccccc31)c1c(ccc3ccccc13)NC2c1ccccc1 (stereo unspecified),x,x,-5,11,x,x
Cc1oc2ccc(OCc3ccc(Br)cc3)cc2c1C(=O)O,i,i,x,x,x,x
O=C(c1ccccc1Br)N1CCCC(c2nc(-c3cccs3)no2)C1 (stereo unspecified),-6.3*,i,-17,4,i,i
COCCNC(=S)N1CCN(c2nc(-c3ccc(Cl)cc3)cs2)CC1,-7.5*,i,-33,3,i,i
CC[C@@H](Cn1nc(-c2cccs2)ccc1=O)NC(=O)c1n[nH]c(=O)c2ccccc12,x,x,-21,10,x,x
CCC(=O)c1ccc(-c2ccccc2)cc1,i,i,-7,12,x,x
O=C(CCc1ccccc1)N1CCN(c2ccccn2)CC1,i,i,1,9,x,x
Cc1ccc(N2C(=O)N(CC(=O)Nc3c(C)cc(C)cc3Cl)C(=O)C2C)cc1 (stereo unspecified),-5*,i,x,x,i,i
COc1ccc(NC(=O)CCN2C(=O)c3cccc([N+](=O)[O-])c3C2=O)cc1,-11*,i,x,x,i,i
O=C(NCC(c1ccco1)N1CCCCC1)c1cccc(NS(=O)(=O)c2ccc(Br)cc2)c1 (stereo unspecified),-11*,i,x,x,37%*,i
COc1ccc(C(=O)NC2CCc3ccccc32)cc1OC1CCN(C(C)C)CC1 (stereo unspecified),-9*,i,x,x,16%*,i
COc1cccc(OCc2cc(C(=O)NCCN3CCCCC3CO)no2)c1 (stereo unspecified),i,i,x,x,x,x
CCC(=O)Nc1c(C#N)c2nc3ccccc3nc2n1C1CCCCC1,i,i,17,3,x,x
CC1CCCCC1NC(=O)c1cccc(N2C(=O)C3C4C=CC(C4)C3C2=O)c1 (stereo unspecified),-8.4*,i,x,x,28%*,i
SMILES,CHT block,CHT PAM,EP2 mod,PGE2 EP2 inh,CHT block conf,HEK293 MPD ctr
COc1ccccc1NC(=O)N1CCCC1C(=O)Nc1ccc(C)c(Cl)c1 (stereo unspecified),x,x,37,6,x,x
Cc1occc1C(=O)NNC(=S)NC(=O)COc1ccc(Cl)cc1Cl,-9.4*,i,x,x,58%*,i
Cc1cc(C)n2nc(SCc3ccccc3)nc2n1,i,i,-3,12,x,x
Cc1cccc(C(=O)NNC(=S)NC(=O)c2cccs2)c1,-7.5*,i,x,x,29%*,i
CCc1[nH]n2c(=O)cc(C)nc2c1-c1ccc(F)cc1,x,x,-32,11,x,x
CCc1ccc(N2CC(O)=C(c3nc4ccccc4n3C)C2=N)cc1,x,x,-82,9,x,x
Oc1c(Br)cc(Br)cc1C=Nc1ccc2[nH]ncc2c1,-5.6*,i,24,10,65%*,i
S=C(NCCCN1CCOCC1)Nc1cccc(-c2nnc3n2CCCCC3)c1,-5.2*,i,28,7,61%*,i
COc1ccc(/C(O)=C2/C(=O)C(=O)N(c3ccccn3)C2c2cccc(Cl)c2)cc1 (stereo unspecified),-5.3*,i,x,x,59%*,i
Cc1nn(Cc2ccccc2Cl)c(C)c1NC(=O)c1noc2c1CCCCC2,-5.7*,i,27,4,41%*,i
CCCc1c(O)nc(SCC(=O)NC(C)(C)C)[nH]c1=O,x,x,16,7,x,x
O=C(COC(=O)c1cc([N+](=O)[O-])ccc1N1CCOCC1)Nc1ccc(Cl)cc1,i,i,x,x,x,x
CCOc1cc2[nH]c(=S)n(C3CCN(Cc4ccccc4)CC3)c(=O)c2cc1OCC,-5.8*,i,-4,8,i,i
CC(C)(C)c1ccc(C(=O)Nc2cccnc2)cc1,i,i,x,x,x,x
CC(C)C(=O)Nc1ccc(C(=O)Nc2ccc(S(=O)(=O)NCC3CCCO3)cc2)cc1 (stereo unspecified),x,x,-35,14,x,x
Cc1ccc(C(=O)Nc2c(-c3cccs3)nc3cc(C)ccn23)cc1,i,i,9,6,x,x
O=c1cc(-c2ccccc2)nc2cc(-c3ccc(F)cc3)[nH]n12,i,i,x,x,x,x
Cc1cccc(NC(=O)CSc2nnc3c4c5c(sc4ncn23)CC(C)CC5)c1 (stereo unspecified),x,x,-11,10,x,x
CCOc1ccc(C(c2nnnn2C(C)(C)CC)N2CCN(C(=O)c3ccco3)CC2)cc1 (stereo unspecified),x,x,-17,9,x,x
CCOC(=O)c1c(-c2ccccc2Cl)cn2ccccc12,i,i,54,5,x,x
COc1ccc(C(=O)N(C)C2CCCc3ccccc32)cc1OC1CCN(C(C)C)CC1 (stereo unspecified),-10*,i,x,x,15%*,i
CCN(CC)CCNC(=O)c1cn(CC)c2ccc(S(=O)(=O)N3CCc4ccccc4C3)cc2c1=O,-8.1*,i,x,x,28%*,i
Cc1ccc(OCCSCc2nc3ccccc3[nH]2)cc1,-5.5*,i,-49,16,i,i
COc1ccc(CNC(=O)[C@H](C)NC(=O)N2CCn3c2nc2ccccc23)cc1,-6*,i,x,x,47%*,i
C=CCn1c(CCNC(=O)c2cccs2)nnc1SCC(=O)c1ccc(Cl)cc1,i,i,3,5,x,x
Cc1ccccc1C(=O)OC(C)CN1CCN(C)CC1 (stereo unspecified),-6.1*,i,22,3,46%*,i
O=c1[nH]c(/C=C/c2ccc3c(c2)OCO3)nc(O)c1[N+](=O)[O-],x,x,-7,7,x,x
O=C(O)c1[nH]c2ccc(Cl)cc2c1CC(=O)N1CCN(c2ccccc2)CC1,-7.6*,i,0,1,36%*,i
